About 83,000 compounds went through this panel and 20% of them were active in at least one assay; those are over-represented in the sample as a whole.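 Method: cells in 96-well plates; compound added at one concentration; 48 h incubation; percent growth measured; values under 10 scored active.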 A number with no mark means an inactive call. Activity calls are given as the source filed them.
test system: HL-60(TB) leukemia; assay: NCI-60 one-dose screen, 48 h (100 = growth as untreated, 0 = no growth, -100 = all killed); details: 10 µM unless noted

Compound | growth
CNC(=O)c1cc(Oc2ccc3nc(NC(=O)c4cc(N5CCOCC5)cc(C(F)(F)F)c4)sc3c2)ccn1 | 68%
C#C[C@]1(O)CC[C@H]2[C@@H]3CC=C4c5sc(N(C)c6ccccc6)nc5CC[C@]4(C)[C@H]3CC[C@@]21C | 61.8%
CC1=C(C)C(=O)C(Nc2cccc(C(=O)OC(C)(C)C)c2)=C(Cl)C1=O | 68%
CN1CCN(Cc2ccc(NC(=O)c3cncc(C#Cc4cnc5ccc(OCC(F)F)nn45)c3)cc2C(F)(F)F)CC1 | -52.2% (active)
O=C(CN1CCN(c2cc(=O)n(-c3ccccc3)c3ccccc23)CC1)Nc1cccc(C(F)(F)F)c1 | 28.6%
O=C(CSc1nnc(-c2ccc3nc(-c4ccc(Cl)cc4)[nH]c3c2)o1)Nc1ccc(C(=O)/C=C/c2ccc(Cl)cc2)cc1 | 86%
CCNC(=O)N1CCc2cc(OC)c(OCCc3ccc(OC)nc3)cc2C1c1ccc(C)cc1C (stereo not given) | 8.48% (active)
CCCCN1C(=O)/C(=c2\sc3n(c2=O)C2C(NN=3)N(CC)C(=O)N2CC)c2cc(C)ccc21 (stereo not given) | 93.2%
C1=CC(c2nn3c(-c4ccccc4)nnc3s2)=Cc2ccccc2O1 | 37%
COc1cc(/C=N\NC(=O)c2ccc3nc(-c4ccc(Br)cc4)[nH]c3c2)cc(OC)c1OC | 27%
CCNC(=NCCCN(C)C)N/C(N)=N/c1nc2ccccc2s1 | 90.9%
COc1cc(Nc2c(C#N)cnn3cc(-c4cnn(CC(C)(C)O)c4)cc23)ccc1Cl | 47.8%
CCOP(=O)(OCC)OC[C@]12CCC(C)(C)C[C@H]1C1=CC[C@@H]3[C@@]4(C)C/C(=C\c5cccnc5)[C@H](OP(=O)(OCC)OCC)C(C)(C)[C@@H]4CC[C@@]3(C)[C@]1(C)CC2 | -22.2% (active)
C/C(CC1(O)C(=O)Nc2ccccc21)=N\O (stereo not given) | 97%
C/C(=N\O)[C@H]1C[C@]23CC[C@]4(C)[C@H](CC[C@@H]5[C@@]6(C)CC/C(=N/O)C(C)(C)[C@@H]6CC[C@]54C)[C@H]2[C@H](C)C1(C)OC3 | 121%
Brc1ccc(-c2cc(-c3ccc4c(c3)OC=CO4)n[nH]2)s1 | 78.8%
CCCCOc1ccc(S(=O)(=O)N2CCN(c3nc(C)cc(N4CCOCC4)n3)CC2)cc1 | 20.3%
Cc1ccc(CNS(=O)(=O)/N=C2\NC(=O)NC2=C(Cl)Cl)cc1 | 28.6%
O=C1Nc2ccccc2/C1=C/c1ccc(COCC2CO2)n1-c1ccc(O)cc1 (stereo not given) | 103%
CN1CCN(c2ccc(Nc3nc(NCCNS(=O)(=O)c4ccc(Cl)cc4)c4sccc4n3)cc2)CC1 | 80.1%

Compound | growth
COc1ccc(NC(=O)[C@H](C)NC(=O)OC(C)(C)C)cc1C(=O)Nc1cccc(-c2cc(=O)c3c(OC)c(OC)c(OC)cc3o2)c1 | 2.88% (active)
CCCn1cnc2c(c1=N)C(c1ccc(F)cc1)c1sc3c(CC)cccc3c1O2 (stereo not given) | -36.4% (active)
CC1=C(C)C(=O)C(Nc2cccc(C(=O)OC(C)(C)C)c2)=CC1=O | 71%
CN(C)S(=O)(=O)c1ccc(-c2nc(C(Cl)Cl)nc3cc(-c4ccc(F)cc4)nn23)cc1 | 6.96% (active)
N/C(=N\C(N)=N\c1nc2ccccc2s1)c1ccc(Cl)cc1 | 90.3%
CCCC/C(=C\c1ccc(O)c(O)c1)C(=O)NC(Cc1ccccc1)C(=O)C(=O)NCCc1ccc(OC)cc1 (stereo not given) | 92.5%
Cc1c(NC(=O)CSc2nc3sc4c(c3c(=O)n2-c2ccc(Cl)cc2)CCCC4)c(=O)n(-c2ccccc2)n1C | 80%
Nn1c(N/N=C/c2nc3ccccc3s2)n[nH]c1=S | 136%
C#C[C@]1(O)CC[C@H]2[C@@H]3CC=C4c5sc(Nc6ccncc6)nc5CC[C@]4(C)[C@H]3CC[C@@]21C | -24% (active)
NC(=O)c1ncn2c(=O)n(CCF)nnc12 | 29.6%
O=C1/C(=C/C=C/c2ccco2)SC(=S)N1Cc1ccccc1 | 96.9%
COc1cc(CNC(=O)/C=C/c2ccccc2)ccc1OCC(=O)NO | 121%
CCCCCc1ccc(S(=O)(=O)Nc2cccc(-c3csc(NC(=O)CN4CCN(CCO)CC4)n3)c2)cc1 | 66.3%
CC[C@]12C=CCN3CC[C@@]4(c5cc(NC(=O)COc6cc(O)c7c(=O)cc(-c8ccccc8)oc7c6)c(OC)cc5N(C)[C@H]4[C@@](O)(C(=O)OC)[C@@H]1OC(C)=O)[C@@H]32 | -44.9% (active)
Cc1ccc(-c2nn(-c3ccccc3)cc2/C=C/C(=O)c2ccc(NC(=O)CCCCCCC(=O)NO)cc2)cc1 | 109%
NS(=O)(=O)c1cccc(Nc2nc(SCC(=O)c3ccc([N+](=O)[O-])cc3)nc3ccccc23)c1 | 0.866% (active)
CN1CCN(c2ccc(NC(=O)Nc3ccc4c(ccn4-c4cccc(C(N)=O)n4)c3)cc2C(F)(F)F)CC1 | 66.1%
CC(=O)NC(C)(C)C(=O)N1CCC[C@H]1C(=O)NC(C)(C)C(=O)N[C@@H](C)C(=O)NC(C)(C)C(=O)N[C@@H](C)C(=O)N[C@@H](CCC(N)=O)C(=O)NC(C)(C)C(=O)N[C@H](C(=O)NC(C)(C)C(=O)NCC(=O)N[C@@H](CC(C)C)C(=O)NC(C)(C)C(=O)N1CCC[C@H]1C(=O)N[C@H](C(=O)NC(C)(C)C(=O)NC(C)(C)C(=O)N[C@@H](CCC(N)=O)C(=O)N[C@@H](CCC(N)=O)C(=O)N[C@H](CO)Cc1ccccc1)C(C)C)C(C)C | 95.6% [4.25 µM]
Cc1nn(-c2ccc(Cl)cc2)c(C)c1N=Nc1ccc2oc(=O)ccc2c1 | 93.5%
O=C1C(SCc2ccccc2)=C(Cl)CN1c1ccccc1 | 72.6%
